# Assay outcomes as filed in PubChem BioAssay.
# An excerpt weighted towards active compounds, which were near 1.5% of everything screened.
# CRFR2-BP ag = CRF-BP/CRF-R2 complex agonism; HEK293 CRF-R2/CRF-BP, calcium dye fluorescence (FLIPR); percent of saturating CRF peptide response; activation, % at 13.2 µM; hit rate 0.46% among 350,000; AID 588473;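 active = activation of at least 50%, plus an integration ratio under a set limit after plate pattern correction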;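 also: plate controls were neutral control wells without compound for no effect and CRF at EC100 for full effect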
# IDE cell activ = IDE (human) activation, cell-based. HEK cells, FAbeta-B cleavage, fluorescence polarization; 0% vehicle, 100% cell-free pure enzyme wells. activation, % at 5.96 µM. hit rate 0.073% among 340,000;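 active = activation above the mean of all tested compounds plus 3 SD, set per screening campaign, cut at about 17% in these data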
# IDE inh = inhibits human insulin-degrading enzyme in HEK cells. P14735. FAbetaB cleavage, fluorescence polarization. inhibition, % at 5.59 µM. hit rate 0.41% among 320,000. AID 434962;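 active = percent inhibition above the average of all tested compounds plus 3 SD, set per screening campaign, cut at about 16% in these data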;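 also: IDE supplied by intact live HEK cells; FP after avidin binding of uncleaved biotin substrate so inhibition keeps polarization high; 0% = DMSO wells and 100% = 60 µM reference IDE inhibitor Ii1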
# cardiac RTF act = cardiac RTF calcium sensitization; activation, % at 7.2 µM; IANBD-labeled TnC RTF fluorescence at EC20 calcium; 0% EC20 calcium, 100% full calcium; hit rate 0.24% among 340,000;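 active = activation above the mean over all tested compounds plus 3 SD, cut at about 30% in these data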;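 also: rise in fluorescence read as greater calcium sensitivity of cardiac thin filaments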
# RTF Ca sens inh = cardiac RTF calcium desensitization | inhibition, % at 7.15 µM | AID 493244 | IANBD-labeled cardiac RTF, Ca2+ fluorescence | hit rate 0.12% among 340,000;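 active = inhibition above the mean inhibition of all tested compounds plus 3 SD, cut at about 17% in these data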;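 also: assay run at fixed EC70 calcium of 1.6 mM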
# TPT1 inhibitor = blocks Candida albicans tRNA 2'-phosphotransferase | recombinant caTPT1, FP RNA substrate dephosphorylation | inhibition, % at 5 µM | hit rate 0.81% among 300,000;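 active = inhibition above the mean of all tested compounds plus 3 SD, set per screening campaign, cut at about 24% in these data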;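 also: plate controls were DMSO alone for no effect and ferristatin control at 100 nM for full effect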
# TPT1 inh confirm = confirmation of Candida albicans TPT1 inhibitors; shares compounds with TPT1 inhibitor; hit rate 74% among 2,400; inhibition, % at 5 µM; AID 2149; recombinant caTPT1, fluorescence polarization, RNase T1 coupled;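 active = inhibition above the primary screen limit, the mean inhibition of all tested compounds plus 3 SD, cut at about 25% in these data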
# RNase T1 inh = RNase T1 inhibition in TPT1 counter-screen | shares compounds with TPT1 inhibitor | RNase T1 cleavage, fluorescence polarization, 1536-well | inhibition, % at 5 µM | hit rate 83% among 2,400 | AID 2153;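 active = inhibition above the solvent-only control well mean plus 3 SD, limit set per screening run, cut at about 23% in these data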;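 also: plate controls were DMSO wells with enzyme for no effect and wells without RNase T1 for full effect; inhibitors block cleavage so intact labeled substrate keeps polarization high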
# Active calls of the source: *; i = inactive; x = not tested or not shown; + = active, no number.
SMILES,CRFR2-BP ag,IDE cell activ,IDE inh,cardiac RTF act,RTF Ca sens inh,TPT1 inhibitor,TPT1 inh confirm,RNase T1 inh
COc1ccc(NC(=O)c2ccc(Cl)c(NC(=O)c3ccncc3)c2)cc1,x,x,4,x,x,-4,x,x
N#CCc1nc(C(c2ccccc2)c2ccccc2)no1,0,-7,1,1,-9,25*,19,28*
CCn1cnc2cc(NCc3ccc(OC)cc3)ccc21,1,1,-3,-3,-6,2,x,x
O=C(/C=C/N1CCOCC1)c1cc2ccccc2o1,0,-1,2,-3,0,26*,3,9
CCCCOc1ncnc2c1[nH]c1ccc(OCC)cc12,1,-3,6,-1,-4,4,x,x
CCOC(=O)c1ccc(N=Cc2nc(-c3ccccc3)oc2OC(C)=O)cc1,1,2,2,-2,-2,0,x,x
CCOC(=O)c1c(C)[nH]c(N=Nc2ccc(C)cc2)c1C,0,-6,0,-6,-5,-3,x,x
O=C(N/N=C/C=C/c1ccc([N+](=O)[O-])cc1)c1cccs1,-1,-1,-8,6,-17,44*,30*,46*
CC(=O)C1=NN(c2ccccc2)C(c2ccc3c(c2)OCO3)N1c1ccccc1 (stereo not given),3,1,1,1,-7,27*,46*,59*
CCCc1nc2ccc([N+](=O)[O-])cc2[nH]1,-1,1,7,2,-2,29*,4,7
COc1ccc(NC(=O)CN(C)S(=O)(=O)c2ccc(C)cc2)c([N+](=O)[O-])c1,4,2,0,12,-16,41*,49*,62*
CCN(CC)C1=CC2=CC(=C(C#N)C#N)CCC2CC1 (stereo not given),533,44*,-20,+,i,32*,22,37*
O=C(CSc1nncs1)Nc1ccc(S(=O)(=O)N2CCCC2)cc1,0,-3,3,-1,-12,-1,x,x
Cn1cc(CCCC(=O)NCc2ccc(F)cc2)c2ccccc21,1,4,x,1,-8,x,x,x
N#C/C(=C\c1coc2ccccc2c1=O)C(N)=S,1,-1,6,3,-11,0,x,x
COc1ccc2nc(C)cc(NCc3ccc(F)cc3)c2c1,73*,-12,13,69*,-79,69*,82*,85*
COc1ccc(-n2c(C)cc(/C=C3\SC(=S)NC3=O)c2C)cc1,5,-2,1,28,-25,30*,24*,36*
C[C@@H]1CN([C@H](C)CO)S(=O)(=O)c2ccc(C#Cc3ccccc3F)cc2O[C@H]1CN(C)C(=O)c1ccc2c(c1)OCO2,1,x,x,x,x,x,x,x
CSc1cccc(NC(=O)NCc2cccc(CNC(=O)Nc3cccc(SC)c3)c2)c1,-2,1,5,-2,-3,51*,4,6
CC1=NN(c2ccccc2)C(=O)C1C=Nc1ccc(N(C)C)cc1 (stereo not given),11,x,3,x,x,42*,67*,77*
CCOc1ccc(N2C(=O)CC(NCC#N)C2=O)cc1 (stereo not given),-1,0,1,4,1,2,x,x
O=C(CCC(=O)OCC(=O)c1ccc(C(F)(F)F)cc1)OCC(=O)c1ccc(C(F)(F)F)cc1,0,x,0,x,x,6,x,x
N#C/C(=C/c1ccc(-c2ccccc2)o1)c1nc(-c2cccs2)cs1,159*,-15,14,93*,-43,131*,124*,114*
COC(=O)Cc1cc(C)cc2c(=O)cc(-c3ccoc3)oc12,0,x,8,x,x,34*,53*,66*
CC1CCc2cccc3c2N1c1cc(C#N)c(C#N)cc1O3 (stereo not given),28,-1,1,10,-16,26*,22,31*
SMILES,CRFR2-BP ag,IDE cell activ,IDE inh,cardiac RTF act,RTF Ca sens inh,TPT1 inhibitor,TPT1 inh confirm,RNase T1 inh
CN(C)c1ccc(/C=C/c2ccc3ccccc3n2)cc1,90*,-7,16,42*,-50,60*,61*,70*
CN(CCC#N)c1ccc(/C=C(\C#N)c2ccccn2)cc1,2,-1,6,5,-10,25*,-67,-52
Nc1ccccc1C(=O)/C=C/c1ccc2c(c1)OCO2,-4,4,-5,-2,0,0,x,x
CCCc1cc2c(=O)n(NC(=O)c3nn(C)cc3[N+](=O)[O-])c(C)nc2s1,0,2,8,6,-8,57*,4,5
CCc1ccc(NC(=O)CN(C(=O)N2CCN(CC)CC2)S(=O)(=O)c2ccc(C)cc2)cc1,0,2,-10,0,2,0,x,x
CN1CCN(C(=O)c2ccc(NS(=O)(=O)c3cccc([N+](=O)[O-])c3)cc2)CC1,2,-2,x,1,1,x,x,x
O=C1Nc2cc(Cl)ccc2Nc2cscc21,-4,0,1,4,-4,-3,x,x
CN(C)c1ccc(/C=N/N(CCC#N)C2=NS(=O)(=O)c3ccccc32)cc1,21,0,-2,6,-16,27*,8,17
Cc1ccc(-c2c(C(=O)N/N=C/c3ccoc3)nnn2-c2nonc2N)cc1,8,5,3,-3,2,0,x,x
O=C(Nc1cc(F)cc(F)c1)c1ccc(NCCc2ccccc2)c([N+](=O)[O-])c1,1,0,0,10,-6,67*,92*,102*
Cc1nnc(NC(=O)CSc2nnc(CC(=O)Nc3ccccc3F)n2C)s1,-1,3,1,-9,7,-2,x,x
CCOc1ccc(-n2ccnc2SCC(=O)Nc2cc(C)on2)cc1,-3,3,6,-1,6,119*,7,10
Cc1ccc(SC(=O)c2c(C)noc2-c2cc(C)on2)cc1,-1,x,-5,x,x,1,x,x
CCOC(=O)N1CCN(C(=O)c2cn(CC)c3ccc(S(=O)(=O)N4CCOCC4)cc3c2=O)CC1,1,5,1,-9,4,-5,x,x
COc1cc(OC)c(OC)cc1NC(=O)CC1COc2ccccc2O1 (stereo not given),-1,5,3,1,-1,-3,x,x
N#Cc1c(N)n(-c2cccc(C(=O)O)c2)c2nc3ccccc3nc12,1,-6,7,14,-30,36*,40*,49*
COc1ccc(N2CCN(C(=O)c3ccc4c(c3)NC(=O)C(CSCc3cccc(F)c3)N4)CC2)cc1 (stereo not given),x,x,4,x,x,85*,8,14
CN(C)c1ccc(/C=C(/NC(=O)c2ccccc2)C(=O)NCCCn2ccnc2)cc1,0,5,5,0,-10,134*,155*,157*
